Test results taken from PubChem BioAssay AID772 (SRMLSC, 2007).
The campaign covered roughly 3,300 compounds. About 20 (0.6%) were called active.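 The calls were made as follows: active = growth inhibition above 90%, meaning viable cell count cut by more than 90% versus vehicle controls; inactive = growth inhibition below 90%.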 The full list was thinned out, with actives kept by preference.

Experiment: HT29 colon tumor cell growth inhibition, primary screen, imaging, high content imaging, 72 h, CellTiter-Glo (AID 772);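 as to condensed nuclei: condensed means nuclear area below control median minus 1.5 SD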
Conditions: HCS imaging cell count, at 10 µM, stronger effect = higher value; for condensed nuclei: measured here: percent cells with condensed nuclei
[1] = measured here: ATP CellTiter-Glo viability

Row | SMILES | growth inhibition | growth inhibition [1] [%] | condensed nuclei [%]
1 | Cc1ccc2cc(CN(C(=O)c3ccco3)c3ccccc3C)c(=O)[nH]c2c1 | -61.6% (inactive) | -59.5 | 2.77
2 | Cc1cccc(-n2ncc3c(NCc4ccco4)ncnc32)c1 | 88.8% (inactive) | 83.6 | 12.1
3 | CC(=O)c1cc(C#N)c(SCc2ccncc2)nc1C | 26.3% (inactive) | 11 | 4.17
4 | CCOC(=O)c1[nH]c2ccc(OC)cc2c1NC(=O)CCN1CCC(C)CC1 | 7.19% (inactive) | 8.59 | 9.76
5 | CCN(CC)CCN1C(=O)C(O)=C(C(=O)c2cccs2)C1c1ccccn1 (stereo not drawn) | -42% (inactive) | -45.7 | 3.64
6 | N#CC1=C(N)OC2=C(C(=O)CCC2)C1CCc1ccccc1 (stereo not drawn) | 12% (inactive) | -15.7 | 5.15
7 | CN(C)CC(O)COc1ccc(C(C)(C)c2ccc(OCC(O)CN(C)C)cc2)cc1 (stereo not drawn) | 61.9% (inactive) | 98.3 | 18.1
8 | COc1cccc(-c2nc(NCCN3CCOCC3)c3ccccc3n2)c1O | 38% (inactive) | 86.2 | 23.4
9 | N#Cc1c(N)nc(SCC(=O)NCCc2ccccc2)c(C#N)c1-c1cccs1 | 31.9% (inactive) | 4.22 | 7.98
10 | N#Cc1nc(COc2ccc(Cl)cc2)oc1N1CCN(Cc2ccccc2)CC1 | 85.7% (inactive) | 70.5 | 7.69
11 | O=C(c1ccc2c3c(cccc13)C(=O)N(O)C2=O)N1CCCCC1 | 63.6% (inactive) | 65.6 | 16.2
12 | c1ccc(Cc2nnc3n2CCCCC3)cc1 | -43.5% (inactive) | -46.4 | 1.7
13 | COc1ccc2[nH]c3c(N4CCN(Cc5ccc6c(c5)OCO6)CC4)ncnc3c2c1 | 20.7% (inactive) | 21 | 1.08
14 | CCOC(=O)c1ccc(NC(=O)CCC(CC)C(=O)O)cc1 (stereo not drawn) | -26.9% (inactive) | -22.9 | 2.9
15 | Clc1ccccc1-c1nn2c(-c3ccccn3)nnc2s1 | -1.22% (inactive) | 21.5 | 15.7
16 | O=C1C(=O)N(CCN2CCOCC2)C(c2ccccn2)/C1=C(/O)c1ccc(F)cc1 (stereo not drawn) | -59.2% (inactive) | -29.6 | 3.57
17 | CC(NC(=O)NCc1cccnc1)(C(F)(F)F)C(F)(F)F | -58% (inactive) | -34.9 | 7.24
18 | Cc1nn2c(-c3ccc(Cl)cc3)nnc2s1 | 0.82% (inactive) | -46.2 | 2
19 | O=C(CN1C(=O)c2ccccc2S1(=O)=O)NCCSCc1ccco1 | 36.4% (inactive) | 6.94 | 3.38
20 | CN(C)CC(O)COc1cccc(OCC(O)CN(C)C)c1 (stereo not drawn) | -49% (inactive) | -41 | 5.18
21 | Cc1ccc(N2C(=O)C3ON(c4ccccc4)C(c4ccncc4)C3C2=O)c(C)c1 (stereo not drawn) | 10.2% (inactive) | 1.38 | 8.14
22 | Cc1ccc(OCc2nnc(NC(=O)c3ccco3)s2)c(C)c1 | -8.86% (inactive) | -6.84 | 11.2
23 | CCN(CC)C(=O)CSc1nc2ccccc2c(=O)n1CC1CCCCC1 | 65.6% (inactive) | 31.7 | 18.9
24 | COC(=O)C(NC(=O)c1ccccc1)(Nc1nccs1)C(F)(F)F (stereo not drawn) | 60.8% (inactive) | 20.8 | 9.01
25 | CC1(C)Cc2c(C#N)c(SCc3nc4ccccc4[nH]3)nc(N3CCOCC3)c2CO1 | 90.8% (active) | 83.4 | 5.26
26 | Cc1ccc2[nH]c3c(N4CCN(Cc5ccccc5)CC4)ncnc3c2c1 | 50.9% (inactive) | 7.07 | 2.3

Row | SMILES | growth inhibition | growth inhibition [1] [%] | condensed nuclei [%]
27 | CCN(CC)CCN1C(=O)C(=O)/C(=C(/O)c2c(C)[nH]c(C(=O)OC)c2C)C1c1cccc(OC)c1 (stereo not drawn) | -109% (inactive) | -54.7 | 4.61
28 | CCOC(=O)c1[nH]c2ccc(C)cc2c1N=CN(CC)CC | 1.88% (inactive) | -13 | 12.3
29 | Cc1ccc(-n2c(=O)c3c4c(sc3n3c(C)nnc23)COC(C(C)C)C4)cc1 (stereo not drawn) | -38% (inactive) | -56.1 | 4.02
30 | CCCCCSc1nc(N2CCOCC2)c2c(c1C#N)CC(C)(C)OC2 | 69.6% (inactive) | 74.9 | 29.7
31 | COCCCNc1nc(-c2ccncc2)nc2ccccc12 | 89.9% (inactive) | 86.6 | 44.1
32 | Cc1ccc2[nH]c3c(N4CCOCC4)ncnc3c2c1 | -53.8% (inactive) | -45.3 | 5.07
33 | Cc1ccccc1N1C(=O)CC(Sc2nnc(-c3ccccc3)o2)C1=O (stereo not drawn) | -77.9% (inactive) | -47.7 | 3.38
34 | COC(=O)c1ccc(-c2sc3nc(N4CCOCC4)c4c(c3c2N)CCCC4)o1 | 89.6% (inactive) | 82.9 | 55.6
35 | O=C1C(=O)N(Cc2cccnc2)C(c2ccccn2)/C1=C(/O)c1ccc(Br)cc1 (stereo not drawn) | -60.8% (inactive) | -51.9 | 3.93
36 | CC[N+](C)(CC)CCOC(=O)C(O)(c1ccccc1)C1CCCCC1 (stereo not drawn) | -74.7% (inactive) | -22.9 | 4.12
37 | O=C(O)c1cc2sccc2s1 | 33% (inactive) | -8.08 | 8.44
38 | CCN(CC)CC#CCOC(=O)C(O)(c1ccccc1)C1CCCCC1 (stereo not drawn) | 93.1% (active) | 92.7 | 18.4
39 | COC(=O)[C@@H](N)Cc1ccc(O)cc1 | -11.9% (inactive) | 12.5 | 9.88
40 | Cc1nc2sccn2c(=O)c1CCN1CCC(=C(c2ccccc2)c2ccc(F)cc2)CC1 | 29.7% (inactive) | 6.78 | 5.93
41 | Cc1cc(=O)[nH]c(SCC(=O)c2ccccc2)c1C#N | 27.9% (inactive) | -16.6 | 2.93
42 | CC(=O)C1=C(O)C(=O)N(c2ccc(C(=O)O)cc2)C1c1ccccc1 (stereo not drawn) | -93.1% (inactive) | -74.7 | 4.2
43 | CCOc1ccc(-c2nc(C#N)c(N3CCN(CC)CC3)o2)cc1 | 33.8% (inactive) | -1.72 | 5.03
44 | O=C(OCC#CCSc1nnc(-c2ccccc2)o1)c1cccs1 | 38% (inactive) | 5.5 | 10.3
45 | CCOC(=O)C(Oc1ccc(=O)[nH]n1)C(C)=O (stereo not drawn) | -6.93% (inactive) | -59.3 | 3.6
46 | CCO/C(C)=N/n1c2nc3ccccc3nc2c2c(=O)n(Cc3ccccc3Cl)c(C)nc21 | -20.7% (inactive) | -31 | 2.79
47 | Cc1ccc2[nH]c3c(N4CCN(Cc5ccc6c(c5)OCO6)CC4)ncnc3c2c1 | 73.7% (inactive) | 96.6 | 29.9
48 | Cn1c(=O)c2c(nc(Br)n2Cc2ccc3ccccc3c2)n(C)c1=O | 57.1% (inactive) | 9.53 | 5.08
49 | CCOc1ccc2nc(NC(NC(C)=O)(C(=O)OC)C(F)(F)F)sc2c1 (stereo not drawn) | -16.9% (inactive) | 18.6 | 3.93
50 | Cc1cc(C)cc(CC2CC(=O)N(c3cc(C)on3)C2=O)c1 (stereo not drawn) | 2.63% (inactive) | -16.1 | 7.19
51 | CCOC(=O)c1c(C)n(C)c2ccc(O)c(S(=O)(=O)c3ccccc3)c12 | 0.86% (inactive) | -12.9 | 2.84
52 | CCN(CC)CCOC(=O)c1c(C)n(C)c2ccc(OC)cc12 | -57.1% (inactive) | -23 | 3.82

Row | SMILES | growth inhibition | growth inhibition [1] [%] | condensed nuclei [%]
53 | CCCCC(CCC(=O)Nc1ccc(C(=O)OC)cc1)C(=O)O (stereo not drawn) | 37.5% (inactive) | -7.18 | 1.33
54 | CC(C)Sc1nnc2n(CCc3ccccc3)c(=O)c3c4c(sc3n12)COC(C)(C)C4 | 0.75% (inactive) | -42.2 | 1.47
55 | CCOC(=O)c1c(C)n(C)c2ccc(OC)c(NC(=O)CCN3CCSCC3)c12 | -24% (inactive) | -19.5 | 1.98
56 | COc1ccccc1C(=O)N1CCCC1(C#N)c1ccccc1 (stereo not drawn) | -76.6% (inactive) | -54.8 | 2.93
57 | CN1C(=O)N(c2ccccc2)C(Nc2nncs2)C1(C)C (stereo not drawn) | -44.1% (inactive) | -46.4 | 5.92
58 | Cc1c(CCC#N)c(N2CCN(C3CCCCC3)CC2)n2c(nc3ccccc32)c1C#N | 32.8% (inactive) | -4.95 | 10.6
59 | CC(C)CC(NC(=O)OC(C)(C)C)C(=O)NCc1ccccc1 (stereo not drawn) | 9.38% (inactive) | -13 | 1.7
60 | Cc1nc2sccn2c(=O)c1CCN1CCC(=C(c2ccc(F)cc2)c2ccc(F)cc2)CC1 | 93.1% (active) | 84.8 | 24.1
61 | Cn1c(Cl)nc2c1c(=O)n(Cc1cccc(Br)c1)c(=O)n2C | 58.3% (inactive) | 38 | 20.4
62 | Fc1ccccc1-c1nc(NCCCN2CCOCC2)c2ccccc2n1 | 92.5% (active) | 79 | 14.3
63 | Cc1cc(C)nc(N(C#N)CC(=O)N(c2ccccc2)C(C)C)n1 | -23.3% (inactive) | -17.6 | 7.69
64 | O=C(CCN1CCCCC1)Nc1cccc(Cl)c1 | 35% (inactive) | 28.1 | 26.1
65 | CCOC(=O)C1=C(N)n2c(s/c(=C\c3ccco3)c2=O)=C(C(=O)OC(C)C)C1c1ccco1 (stereo not drawn) | 50% (inactive) | -8.27 | 23.3
66 | Cc1ccccc1C(=O)c1ccc2c(c1)n(C)c(=O)n2C | -2.53% (inactive) | -7.19 | 3.03
67 | CC(=O)C1=C(NC(=O)c2ccccc2F)C[C@@H]2[C@H]1C2(C)C | -1.88% (inactive) | -28.5 | 2.19
68 | CCCCc1c(C)c2ccc(OCC(C)=O)cc2oc1=O | -30.8% (inactive) | -58.8 | 2.85
69 | COn1c(SC2CCCCC2)nc2ccccc2c1=O | 52.3% (inactive) | 29.2 | 12.3
70 | CCOC(=O)c1ccc(N=Cc2nc(-c3ccccc3)oc2OC(C)=O)cc1 | 6.56% (inactive) | -17.5 | 12.1
71 | Cc1ccc(SCc2nnc(N)s2)cc1 | -4.01% (inactive) | 13.4 | 15.1
72 | COC(=O)C1C(=O)CC(C)(O)C(C(=O)OC)C1c1ccccc1F (stereo not drawn) | 19% (inactive) | -32.9 | 2.72
73 | Clc1cccc(-c2nn3c(-c4cccc(Cl)c4)nnc3s2)c1 | -66.5% (inactive) | -37.2 | 7.77
74 | C=CCc1cccc(CNc2nc3ccccc3n2C(C)C)c1O | 95.1% (active) | 88.3 | 14.6
75 | COC(=O)c1ccccc1NC(=O)CSc1nnc(-c2ccncc2)o1 | 11.7% (inactive) | -27.3 | 4.89
76 | COC(=O)C(NC(C)=O)(Nc1ccc(Br)cn1)C(F)(F)F (stereo not drawn) | -46.6% (inactive) | -39 | 2.33
